Where “and” joins values, the source holds several entries; their conditions need not be identical. Identical values can stand only once. Records with an inconclusive call do not appear. Calls of active or inactive are those of the source. Unless noted, calls follow the shape of the dose curve; as a rule, active = well fitted inhibition curve with a large enough effect; inconclusive = small, poorly fitted or top-dose-only effect; inactive = flat fitted curve, though single readings scatter.
What was measured:
[1] = Drug repurposing screens with cells derived from glioblastoma tumor samples (AID 1345199); conditions: GBM patient neurospheres viability, ATP luminescence, 48 h; also: nearly all actives have a fitted effect of over 40% in size; also: potency is read from the fitted curve at half-maximal effect; as to activity, negative = cell killing: % is scaled to controls: 0 for no effect and ±100 for the full control effect
How it was run: (§1)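 Four patient lines of CD133+ GBM neurospheres were screened at several concentrations; hits were retested in those lines plus three slower-growing GBM lines, using 48-hour treatment and ATP-based viability.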

astro = control astrocytes; test: as above; conditions: viability, ATP luminescence, 48 h; series mostly up to 45.9 µM
How it was run: as §1

[2] = molecular target: Nuclear receptor subfamily 1 group I member 2 (Rattus norvegicus) (UniProt Q9R1A7); test: qHTS assay for small molecule activators of the rat pregnane X receptor (rPXR) signaling pathway (AID 651751; call rule not given here; also: 0% is about no effect); conditions: rPXR reporter cells, luciferase (One-Glo), 24 h
Nuclear receptor subfamily 1 group I member 2 (Rattus norvegicus), sequence (Q9R1A7 whole entry, looked up): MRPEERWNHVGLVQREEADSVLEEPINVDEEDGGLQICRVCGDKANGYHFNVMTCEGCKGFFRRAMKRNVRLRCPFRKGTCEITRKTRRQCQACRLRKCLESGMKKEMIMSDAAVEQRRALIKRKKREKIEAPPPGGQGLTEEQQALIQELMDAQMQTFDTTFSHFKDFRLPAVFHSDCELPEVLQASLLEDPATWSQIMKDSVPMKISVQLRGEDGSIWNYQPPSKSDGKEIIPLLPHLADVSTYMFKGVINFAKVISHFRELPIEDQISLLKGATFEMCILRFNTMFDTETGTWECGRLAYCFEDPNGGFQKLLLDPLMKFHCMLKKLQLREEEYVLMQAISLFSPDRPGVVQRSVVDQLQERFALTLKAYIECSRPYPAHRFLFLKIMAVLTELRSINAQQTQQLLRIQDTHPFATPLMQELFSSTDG

[3] = qHTS assay for small molecule activators of the human pregnane X receptor (PXR) signaling pathway (AID 720659; call rule not given here; also: 0% is about no effect); conditions: DPX-2 HepG2 CYP3A4-luciferase, 24 h; series mostly up to 92.3 µM
[4] = at 45.9 µM (top of the series), tumour line B
[5] = at 45.9 µM (top of the series), tumour line D
[6] = at 46.1 µM (top of the series), tumour line C
[7] = at 46 µM (top of the series), tumour line A
[8] = at 20 µM (top of the series), tumour line C
[9] = at 21.2 µM (top of the series), tumour line B
[10] = at 21.2 µM (top of the series), tumour line D

CN(C)C(=O)COC(=O)Cc1ccc(OC(=O)c2ccc(N=C(N)N)cc2)cc1
inactive: activity, negative = cell killing [1, 4] -12.3% | activity, negative = cell killing [1, 5] 2.44% | activity, negative = cell killing [1, 6] -19.5% | Potency (astro)

CS(=O)(=O)OCCCCOS(C)(=O)=O
inactive: activity, negative = cell killing [1, 4] -4.65% | activity, negative = cell killing [1, 5] -5.18% | activity, negative = cell killing [1, 7] -16.3% | activity, negative = cell killing [1, 6] -0.778% | Potency (astro) | max response [2] 1.78% and 1.87% and -0.923%

CN1C(C(=O)Nc2ccccn2)=C(O)c2sccc2S1(=O)=O
inactive: activity, negative = cell killing [1, 8] 2.25% | activity, negative = cell killing [1, 9] -11.7% | activity, negative = cell killing [1, 10] -11.3% | Potency (astro)

CN(c1nccc(=O)[nH]1)C1CCN(c2nc3ccccc3n2Cc2ccc(F)cc2)CC1
inactive: activity, negative = cell killing [1, 4] -7.08% | activity, negative = cell killing [1, 5] -20% | activity, negative = cell killing [1, 6] -6.39% | Potency (astro)

CN(C)CCc1c[nH]c2ccc(Cn3cncn3)cc12
inactive: activity, negative = cell killing [1, 4] -9.89% | activity, negative = cell killing [1, 5] -20.8% | activity, negative = cell killing [1, 6] -16% | Potency (astro)

COc1ccc(C2(C#N)CCC(C(=O)O)CC2)cc1OC1CCCC1 (stereo not drawn)
inactive: activity, negative = cell killing [1, 4] -12.3% | activity, negative = cell killing [1, 5] -10.6% | activity, negative = cell killing [1, 6] -18.3% | Potency (astro)

Cc1cccc(C)c1OCC(=O)N[C@@H](Cc1ccccc1)[C@@H](O)C[C@H](Cc1ccccc1)NC(=O)[C@H](C(C)C)N1CCCNC1=O
inactive: activity, negative = cell killing [1, 4] -15.7% | activity, negative = cell killing [1, 5] -27.5% | activity, negative = cell killing [1, 6] -29% | Potency (astro)
active: Potency ([1]; tumour line A) 10 µM

Cn1c(NCCN(CCO)CCCc2ccc([N+](=O)[O-])cc2)cc(=O)n(C)c1=O
active: Potency ([1]; tumour line A) 7.08 µM
inactive: activity, negative = cell killing [1, 4] -18.9% | activity, negative = cell killing [1, 5] -12.5% | activity, negative = cell killing [1, 6] -1.17% | Potency (astro)

NNc1nncc2ccccc12
inactive: activity, negative = cell killing [1, 8] -13.5% | activity, negative = cell killing [1, 9] -20% | activity, negative = cell killing [1, 10] -12.5% | Potency (astro)

COC(=O)N[C@H](C(=O)N[C@@H](Cc1ccccc1)[C@@H](O)CN(Cc1ccc(-c2ccccn2)cc1)NC(=O)[C@@H](NC(=O)OC)C(C)(C)C)C(C)(C)C
active: Potency ([1]; tumour line A) 11.2 µM
inactive: activity, negative = cell killing [1, 4] -0.919% | activity, negative = cell killing [1, 5] -29.7% | activity, negative = cell killing [1, 6] 8.04% | Potency (astro)

COc1ccc2cc([C@H](C)C(=O)O)ccc2c1
inactive: activity, negative = cell killing [1, 8] -12.8% | activity, negative = cell killing [1, 9] -16.1% | activity, negative = cell killing [1, 10] -8.68% | Potency (astro)

COc1cc(OC)c(C(=O)CCCN2CCCC2)c(OC)c1
inactive: activity, negative = cell killing [1, 8] 0.201% | activity, negative = cell killing [1, 9] -11.8% | activity, negative = cell killing [1, 10] -17.1% | activity, negative = cell killing ([1]; at 21.3 µM (top of the series), tumour line A) -24.2% | Potency (astro)

CCC1=C(C)CN(C(=O)NCCc2ccc(S(=O)(=O)NC(=O)NC3CCC(C)CC3)cc2)C1=O (stereo not drawn)
inactive: activity, negative = cell killing [1, 4] 4.42% | activity, negative = cell killing [1, 5] -28.4% | activity, negative = cell killing [1, 6] -8.33% | Potency (astro)

CC(S)C(=O)NCC(=O)O (stereo not drawn)
inactive: activity, negative = cell killing [1, 4] -0.523% | activity, negative = cell killing [1, 5] -24.6% | activity, negative = cell killing [1, 7] -28.9% | activity, negative = cell killing [1, 6] -4.37% | Potency (astro)

Cc1cc2cc3c(C)cc(=O)oc3c(C)c2o1
inactive: activity, negative = cell killing [1, 8] -6.21% | activity, negative = cell killing [1, 9] -13.8% | activity, negative = cell killing [1, 10] -30.4% | Potency (astro)

O=C(OC1C[C@H]2CC[C@@H](C1)[N+]21CCCC1)C(O)(c1ccccc1)c1ccccc1 (stereo partly drawn)
inactive: activity, negative = cell killing [1, 4] -3.76% | activity, negative = cell killing [1, 5] -11.8% | activity, negative = cell killing [1, 6] -2.11% | Potency (astro)

NC(=O)Cc1cccc(C(=O)c2ccccc2)c1N
inactive: activity, negative = cell killing [1, 4] -10.2% | activity, negative = cell killing [1, 5] -28% | activity, negative = cell killing [1, 6] -24.8% | Potency (astro)

CC(C)[C@H](N)C(=O)OCCOCn1cnc2c(=O)[nH]c(N)nc21
inactive: activity, negative = cell killing [1, 4] -5.53% | activity, negative = cell killing [1, 5] -4.6% | activity, negative = cell killing [1, 6] 14.5% | Potency (astro)

COC(=O)C1=C(C)NC(C)=C(C(=O)OC(C)C)C1c1cccc2nonc12 (stereo not drawn)
inactive: activity, negative = cell killing [1, 8] -16.7% | activity, negative = cell killing [1, 9] -11.5% | activity, negative = cell killing [1, 10] -1.17% | Potency (astro)

CCOC(=O)C1=C[C@@H](OC(CC)CC)[C@H](NC(C)=O)[C@@H](N)C1
inactive: activity, negative = cell killing [1, 4] -10.4% | activity, negative = cell killing [1, 5] -1.97% | activity, negative = cell killing [1, 6] 5.2% | Potency (astro)

Nc1ccc(S(N)(=O)=O)cc1
inactive: activity, negative = cell killing [1, 4] -13.5% | activity, negative = cell killing [1, 5] -7.18% | activity, negative = cell killing [1, 7] -12.5% | activity, negative = cell killing [1, 6] 10.5% | Potency (astro) | max response [2] 5.05% | outcome [3]

Nc1ccn([C@@H]2O[C@H](CO)[C@@H](O)C2O)c(=O)n1 (stereo partly drawn)
active: Potency ([1]; tumour line A) 7.08 µM
inactive: activity, negative = cell killing [1, 5] -14.9% | activity, negative = cell killing [1, 6] -25.6% | Potency (astro)

Reference: PubChem BioAssay (NCATS)
